# Assay results taken from PubChem BioAssay AID504466 (National Center for Advancing Translational Sciences (NCATS), 2011).
# Out of some 330,000 compounds screened, about 4,200 (1.3%) were called active. Inconclusive results (about 6%) are left out. Calls come from the whole dose curve; as a rule, active = well fitted activation curve with a large enough effect; inconclusive = small, poorly fitted or top-dose-only effect; inactive = no such curve, though single readings can be large or run the other way. This excerpt belongs to a sample that is enriched for actives.
# Assay: qHTS screen for small molecules that induce genotoxicity in human embryonic kidney (HEK293T) cells expressing luciferase-tagged ELG1; note: nearly all actives have a fitted effect of over 60% in size; for activity change, positive = activation: % of control where 0% means no effect
# Conditions: HEK293T ELG1-luciferase reporter, luminescence, 16 h; series mostly up to 46 µM; activity change, positive = activation: at the top concentration
# Summary of the method: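 Screening used a luciferase reporter fused to human ELG1 in HEK293T cells. Luminescence was read on a CCD plate imager after 16 hr exposure and 30 min ONE-Glo incubation.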
# Potency is the fitted concentration of half-maximal effect.
SMILES,"activity change, positive = activation",Potency
O=C(Nc1cccnc1)c1noc2c1CCCCC2,–,2.31 µM (active)
CC(C)(C)OC(=O)C[C@@H]1C/C=C\C[C@@H](CC(=O)NCCO)C(=O)N[C@H](Cc2c[nH]c3ccccc23)COC1=O,0.381% (inactive),–
COc1ccccc1CSc1ncc(-c2ccc([N+](=O)[O-])cc2)[nH]1,-0.532% (inactive),–
COc1ccccc1N(CC(=O)N/N=C(\C)c1ccccc1O)S(=O)(=O)c1ccc(C)cc1,-10.2% (inactive),–
Cc1ccn2cc(-c3nonc3C)cc2c1,–,23.1 µM (active)
Cc1nc(NC(=O)c2ccc3c(c2)OCCO3)ccc1Br,14.1% (inactive),–
O=C(CNC(=O)c1ccccc1)NCC(=O)OCC(=O)c1ccccc1,1.91% (inactive),–
c1ccc(Nc2nc(-c3ccncc3)cs2)nc1,–,1.46 µM (active)
O=C(Nc1cc(S(=O)(=O)N2CCCCC2)ccc1Cl)C1COc2ccccc2O1 (stereo unspecified),-5.67% (inactive),–
Cc1noc(C)c1S(=O)(=O)N(C)C[C@H]1Oc2c(NC(=O)Nc3ccc4c(c3)OCO4)cccc2C(=O)N([C@H](C)CO)C[C@@H]1C,-1.28% (inactive),–
Cc1ccc(-c2nc3ccccc3[nH]2)cc1N,–,1.64 µM (active)
O=C(NC1CCCCC1)c1ccc(-c2ccc(Cl)cc2)o1,17.5% (inactive),–
Cn1c(N)c(C(=O)COC(=O)c2cccc(S(=O)(=O)N3CCOCC3)c2)c(=O)n(C)c1=O,1.81% (inactive),–
CCN(C[C@H]1N[C@@](CC)(C(=O)OC)[C@H]2C(=O)N(Cc3ccccc3)C(=O)[C@@H]12)S(=O)(=O)c1ccccc1,-3.54% (inactive),–
CCOC(=O)CSc1nnc(NC(=O)c2cccc(S(=O)(=O)N3CCCC3)c2)s1,-2.46% (inactive),–
Nc1ccc(-c2nnc(-c3ccccc3)o2)cc1,–,16.4 µM (active)
C=CCC[C@@H](Cc1ccc(F)cc1)C(=O)O[C@H](CNC(=O)[C@H](CC=C)CC(=O)N(CCO)Cc1ccccc1)c1ccccc1,-10.3% (inactive),–
O=C(Cc1ccccc1)NNC(=O)C1CCN(c2ncccn2)CC1,-6.15% (inactive),–
O=C(Nc1nc(-c2cccnc2)cs1)c1ccccc1F,–,18.3 µM (active)
Cc1cc(=O)oc2cc(OCC3CC(c4ccccc4Cl)=NO3)ccc12 (stereo unspecified),–,7.94 µM (active)
O=C(c1ccc(F)cc1)n1cc(C(=S)N2CCOCC2)c2ccccc21,-2.08% (inactive),–
O=C(Nc1cccc(S(=O)(=O)NC2=NCCC2)c1)c1ccc(F)cc1F,-1.03% (inactive),–
O=C(C[n+]1cc(Br)cc2ccccc21)c1ccc(F)cc1,2.61% (inactive),–
COc1ccc(NC(=O)CCN2CCCC2)c(OC)c1,2.14% (inactive),–
CN(C)c1ccc(-c2nnc(-c3cccnc3)o2)cc1,–,10.3 µM (active)
COc1ccc(Nc2nnc(C)c3ccccc23)cc1,16.7% (inactive),–

SMILES,"activity change, positive = activation",Potency
CCN([C@H](CO)C(C)C)S(=O)(=O)c1ccccc1Br,2.85% (inactive),–
O=C(CSc1ccsc1[N+](=O)[O-])N1CCCCC1,-3.05% (inactive),–
COc1c(Cl)cc(C(=O)Nc2ccc(Cl)cn2)cc1Cl,20.8% (inactive),–
O=C(CSCc1ccc(Cl)cc1)N1CCN(Cc2ccc3c(c2)OCO3)CC1,-6.7% (inactive),–
CN[C@H](C(=O)NC[C@H]1O[C@@H](n2cnc3c(N)ncnc32)[C@H](O)[C@@H]1O)[C@@H](C)OCc1ccccc1,-1.8% (inactive),–
CN1CCN(c2ccc(NC(=O)c3cc(Cl)c4c(c3)OCCO4)cc2)CC1,9.93% (inactive),–
C=CC(COCc1ccccc1)N(CC(=O)OC)S(=O)(=O)c1cc(Br)ccc1OC (stereo unspecified),-1.71% (inactive),–
CCC(C)c1ccc(NC(=O)COC(=O)C2CCCC2)cc1 (stereo unspecified),13.7% (inactive),–
COc1ccccc1Oc1ccc(N/C=C2/CCCC2=O)cc1,6.77% (inactive),–
CC[C@]12c3[nH]c4ccc(Cl)cc4c3CCN1C(=O)[C@@H](CC(=O)NCCCOC)C[C@@H]2C(=O)N1CCN(C(=O)c2ccco2)CC1,9.33% (inactive),–
CC1(c2ccccc2)NC(=O)N(CC(=O)N2CC(=O)Nc3ccccc32)C1=O (stereo unspecified),0.668% (inactive),–
Cc1ccc(C(=O)Nc2nnc(-c3cccs3)s2)cc1C,–,8.2 µM (active)
O=c1c2c(nc3nc[nH]n13)CCC2,4.12% (inactive),–
COc1ccc(CNC(=O)C[C@H]2C[C@H](C(=O)N3CCOCC3)[C@@]3(CCC4CCCC4)c4[nH]c5ccc(Cl)cc5c4CCN3C2=O)cc1OC,-5.49% (inactive),–
O=C(Nc1ccc(NC(=O)c2ccccc2F)cc1)c1ccccc1F,9.59% (inactive),–
COc1cc(OC)cc(C(=O)N[C@H](C(=O)NNC(=O)c2ccc(Br)cc2)C(C)C)c1,-3.65% (inactive),–
O=C(C[C@H]1C[C@H](C(=O)N2CCOCC2)[C@@]2(CCC3CCCC3)c3[nH]c4ccc(Cl)cc4c3CCN2C1=O)NCc1ccco1,-5.84% (inactive),–
COc1ccc(S(=O)(=O)N(C)C[C@@H]2Oc3ccc(NS(=O)(=O)c4cn(C)cn4)cc3C(=O)N([C@@H](C)CO)C[C@@H]2C)cc1,-0.23% (inactive),–
O=C(NNc1ncnc2c1cnn2-c1ccccc1)c1ccco1,33.8% (inactive),–
CN(CCc1ccccc1)C(=O)c1cccc(NC(=O)Cc2ccc([N+](=O)[O-])cc2)c1,-4.52% (inactive),–
COc1ccc(NC(=O)c2sc(N)nc2-c2ccccc2)cc1,1.11% (inactive),–
CCn1nnc2cc(C(=O)Nc3ccc(C(=O)OC(C)C)cc3)ccc21,1.88% (inactive),–
Cc1ccc2nc(-c3ccc(SCC(=O)Nc4cc(C)on4)nc3)[nH]c2c1,–,1.84 µM (active)
CCc1ccc2oc(-c3ccc(N)cc3)nc2c1,–,0.206 µM (active)
C[C@@H]1CN([C@@H](C)CO)C(=O)c2cccc(NS(=O)(=O)c3ccc(F)cc3)c2O[C@H]1CN(C)C(=O)NC1CCCCC1,1.39% (inactive),–
Cc1ccc(CNC(=O)Cn2cnc3c(NCc4ccccc4)ncnc32)o1,0.754% (inactive),–

SMILES,"activity change, positive = activation",Potency
O=C(NC1CCCC1)c1cc(-c2ccccc2)on1,–,9.2 µM (active)
Cc1ccc(C(=O)CSc2ccccc2C(=O)O)cc1,12.5% [at 9.26 µM] (inactive),–
O=C(Nc1cc(C(F)(F)F)ccc1Cl)c1cc2nc3c(c(C(F)(F)F)n2n1)CCCC3,–,8.2 µM (active)
O=C(NC(=O)c1ccccc1)Nc1ccccc1O,–,1.83 µM (active)
C[C@H](CO)N1C[C@H](C)[C@@H](CN(C)C(=O)NC2CCCCC2)Oc2ccc(NC(=O)c3ccncc3)cc2C1=O,3.77% (inactive),–
C=CCSc1nnc(NC(=O)c2ccc(NC(C)=O)cc2)s1,9% (inactive),–
O=C(CSC(=S)N1CCOCC1)c1cc(Br)cc(Br)c1O,0.304% (inactive),–
CC1CN(C(=S)SCC(=O)c2ccccc2)CC(C)O1 (stereo unspecified),14.6% (inactive),–
O=C(Nc1nc(-c2ccc(-c3ccccc3)cc2)cs1)c1cnccn1,15.3% (inactive),–
COc1ccc(-n2cnc3cc(NCc4ccco4)ccc32)cc1,–,20.6 µM (active)
CCCc1cc(=O)oc2c(C)c(OCC(=O)N3CCC(C(=O)O)CC3)ccc12,-1.71% (inactive),–
COc1ccc(-c2sc3ccc(OC)cc3c2C#Cc2ccccn2)cc1,-5.99% (inactive),–
CC(=O)Nc1cccc(C(=O)OCC(=O)NCc2cc(C)c(O)c(C)c2)c1,–,14.6 µM (active)
O=C(OCC(=O)N1CCCCC1)c1ccc(OC(F)(F)F)cc1,3.48% (inactive),–
Cc1cccc(S(=O)(=O)CC(=O)Nc2nc(-c3ccccc3)cs2)c1,-2.42% (inactive),–
Cc1c(NC(=O)C(C)OC(=O)c2ccccc2O)c(=O)n(-c2ccccc2)n1C (stereo unspecified),1.59% (inactive),–
Cc1nn(Cc2ccc(Cl)c(Cl)c2)c(C)c1NC(=O)c1cc(C2CC2)on1,2.15% (inactive),–
CCCCSc1nnc(-c2ccc(C)cc2)o1,–,2.06 µM (active)
COc1cccc(-c2cc(C(=O)N3CCN(c4ccccc4OC)CC3)no2)c1,-2% (inactive),–
O=C(CNC(=O)c1ccco1)NNC(=O)c1ccc(Br)cc1,-1.29% (inactive),–
O=C1NC[C@@H](c2ccccc2)OC(=O)[C@H](Cc2ccc(F)cc2)CC/C=C/C[C@H]1CC(=O)N(CCO)Cc1ccccc1,-3.64% (inactive),–
Cc1cc(CN(C)C(=O)c2cc(COc3ccc(C)c(C)c3)on2)n[nH]1,–,2.91 µM (active)
C=CC[C@@H](CC(=O)N[C@@H](CO)Cc1ccccc1)C(=O)N[C@H](COC(=O)[C@H](CC=C)CC(=O)OC(C)(C)C)Cc1ccccc1,10.3% (inactive),–
Cc1ccc(SCCC(=O)Nc2cc(C)on2)cc1,1.06% (inactive),–
CC(C)(C)OC(=O)C[C@@H]1C/C=C\C[C@@H](CC(=O)N[C@H](CO)Cc2ccccc2)C(=O)NC[C@@H](c2ccccc2)OC1=O,-1.15% (inactive),–
Cc1noc(C)c1COc1ccc(C(=O)NCCOc2ccccc2)cc1,10.2% (inactive),–

SMILES,"activity change, positive = activation",Potency
Clc1ccccc1SCc1nc2ccccc2[nH]1,15% (inactive),–
COc1ccc(-c2cc(C(=O)N3CCN(c4ccc(F)cc4)CC3)no2)cc1,-14.8% (inactive),–
N#Cc1cc([N+](=O)[O-])ccc1NC(=O)COC(=O)c1cnccn1,-4.95% (inactive),–
O=C1[C@@H](c2ccccc2)[C@@H](c2ccccc2)N1c1cccnc1,-0.676% (inactive),–
COc1cccc(CNC(C)C(=O)Nc2ccc(S(=O)(=O)N3CCCC3)cc2)c1 (stereo unspecified),-3.42% (inactive),–
COc1ccc(C(=O)OCC(=O)Nc2cccc(C(C)=O)c2)cc1OC,-2.98% (inactive),–
Cc1ccc2cc3cc(C(=O)N4CCCCCC4)oc3nc2c1,–,0.731 µM (active)
Cn1c(SCC(=O)N2CCCC2)nnc1-c1cccs1,6.12% (inactive),–
Cc1cc(Cl)c(S(=O)(=O)NCC2CCCO2)cc1OCC(N)=O (stereo unspecified),-1.09% (inactive),–
Cc1ncc(CC(=O)n2cc(C(=O)c3cc(Cl)ccc3O)cn2)s1,-10.8% (inactive),–
COc1ccc(-c2noc(CCC(=O)N3CCN(c4cccc(C)c4)CC3)n2)cc1,-4.97% (inactive),–
O=C(Nc1cccc(S(=O)(=O)N2CCCC2)c1)c1cncc(Br)c1,-3.48% (inactive),–
Cn1c(=O)n(C)c2cc(NS(=O)(=O)c3ccc(F)cc3)ccc21,–,18.3 µM (active)
CC[C@]1(C(=O)OC)[C@H]2C(=O)N(Cc3ccccc3)C(=O)[C@H]2[C@H]2CN=C(SCc3ccc(Cl)cc3)N21,-5.96% (inactive),–
O=C(NCCCNC(=O)c1ccccc1Cl)c1cnccn1,1.2% (inactive),–
COC(=O)c1ccc(CNC(=O)c2ccc(S(=O)(=O)N3CCCCCC3)cc2)cc1,0.558% (inactive),–
CCCCC(=O)Nc1ccc(C(=O)Nc2cc(C(F)(F)F)ccc2Cl)cc1,10.1% (inactive),–
COc1ccccc1CNC(=O)c1ccc(Cl)c(S(=O)(=O)N2CCCC2)c1,-0.595% (inactive),–
Cc1cc(C)cc(NS(=O)(=O)c2ccc(F)cc2)c1,-4.39% (inactive),–
Clc1ccc(-n2nnnc2-c2cnc(-c3ccccn3)nc2-c2cccs2)cc1,-5.46% (inactive),–
Cn1c(=O)n(C)c2cc(S(=O)(=O)Nc3ccc(F)cc3)ccc21,-3.07% (inactive),–
O=C(NCCC1=CCCCC1)C1CCN(Cc2cnn(-c3ccccc3)c2-n2cccc2)CC1,2.58% (inactive),–
CCOc1ccc2nc(C(=O)N3CCCC(C)C3)sc2c1 (stereo unspecified),–,10.3 µM (active)
